Measurements as given in PubChem BioAssay (NCATS).
Results filed as inconclusive are left out. Calls of active or inactive are those of the source. Calls follow the shape of the dose curve; as a rule, active = well fitted inhibition curve with a large enough effect; inconclusive = small, poorly fitted or top-dose-only effect, or effect the other way; inactive = flat fitted curve, though single readings scatter.

target: ATP-dependent 6-phosphofructokinase (Trypanosoma brucei brucei) (UniProt O15648); assay: qHTS Assay to Find Inhibitors of T. brucei phosphofructokinase: hit validation (AID 492961);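 also: luminescence reports ADP formed as PFK phosphorylates fructose-6-phosphate with ATP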; conditions: T. brucei PFK, ADP-Glo luminescence; series mostly up to 51.4 µM; activity change, negative = inhibition: at the top concentration
Sequence (O15648 whole entry, looked up): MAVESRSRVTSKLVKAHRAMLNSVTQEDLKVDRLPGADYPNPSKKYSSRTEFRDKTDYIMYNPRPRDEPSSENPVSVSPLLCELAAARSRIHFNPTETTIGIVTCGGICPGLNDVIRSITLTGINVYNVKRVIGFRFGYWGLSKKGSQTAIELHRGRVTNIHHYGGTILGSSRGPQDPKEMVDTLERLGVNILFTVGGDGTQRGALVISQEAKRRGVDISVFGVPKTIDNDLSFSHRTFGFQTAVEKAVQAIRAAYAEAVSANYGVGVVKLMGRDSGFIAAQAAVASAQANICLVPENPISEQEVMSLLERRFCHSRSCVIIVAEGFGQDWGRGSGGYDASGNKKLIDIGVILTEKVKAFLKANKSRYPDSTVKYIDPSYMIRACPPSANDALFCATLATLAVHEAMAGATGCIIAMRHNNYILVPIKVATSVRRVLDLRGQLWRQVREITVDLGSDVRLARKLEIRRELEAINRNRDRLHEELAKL
How it was run: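 ADP-Glo luminescence read-out of ADP formed by 1.25 nM PFK from 0.1 mM ATP and 0.5 mM F6P (TEA pH 8.0, 45 min, RT). Compounds titrated; activity normalized to no-enzyme and full-enzyme controls.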
% is scaled to controls: 0 for no effect and ±100 for the full control effect.

Structure (SMILES) | activity change, negative = inhibition | outcome
CC(C)(C)NCC(O)c1cc(Cl)c(N)c(C(F)(F)F)c1 (stereo not drawn) | 2.15% (inactive) | –
CN1CCC(O)(c2ccc(F)cc2)C(C(=O)c2ccc(F)cc2)C1 (stereo not drawn) | -12.4% (inactive) | –
O=C1CN=C(c2ccccc2)c2cc([N+](=O)[O-])ccc2N1 | -9.43% (inactive) | –
Oc1ccc(Cl)cc1 | 0% (inactive) | –
CC(C)=CC1C(C(=O)OCN2C(=O)C3=C(CCCC3)C2=O)C1(C)C (stereo not drawn) | -10.5% (inactive) | –
CCCC(C)(COC(N)=O)COC(N)=O | 11.2% (inactive) | –
Cc1nnc2n1-c1ccc(Cl)cc1C(c1ccccc1Cl)=NC2 | -5.24% (inactive) | –
O=C1Nc2ccc(Cl)cc2C(c2ccccc2)=NC1O (stereo not drawn) | 1.48% (inactive) | –
COc1ccc2c(c1)C13CCCC[C@@H]1C(C2)N(C)CC3 (stereo partly drawn) | -7.72% (inactive) | –
O=C(N/N=C/c1ccc([N+](=O)[O-])o1)c1cc([N+](=O)[O-])cc([N+](=O)[O-])c1O | -8.32% (inactive) | –
CN1C(=O)CC(=O)N(c2ccccc2)c2cc(Cl)ccc21 | -7.17% (inactive) | –
NC(=O)c1cc([N+](=O)[O-])cc([N+](=O)[O-])c1 | -2.63% (inactive) | –
COc1cccc([C@@]2(O)CCCC[C@@H]2CN(C)C)c1 | -0.641% (inactive) | –
CC(C)NC(C)C | 0.269% (inactive) | –
O=C1c2ccccc2C(=O)c2ccccc21 | -10.9% (inactive) | –
Clc1cccc(SC2CCNCC2)n1 | 0% (inactive) | –
O=C(Nc1ccc(Br)cc1)c1cc(Br)cc(Br)c1O | -4.18% (inactive) | –

Structure (SMILES) | activity change, negative = inhibition | outcome
CN1C(=O)NC(=O)C(C)(C2=CCCCC2)C1=O (stereo not drawn) | – | inactive
c1ccc2c(c1)sc1ccccc12 | -3.39% (inactive) | –
O=c1oc2ccccc2c(O)c1Cc1c(O)c2ccccc2oc1=O | 0.958% [at 24.3 µM] (inactive) | –
Nc1ccccc1C(=O)O | 9.46% (inactive) | –
C=CCN1C[C@H](C)N([C@H](c2ccc(C(=O)N(CC)CC)cc2)c2cccc(OC)c2)C[C@H]1C | 7.33% (inactive) | –
NNc1ccccc1 | 0.426% (inactive) | –
CN1C(=O)COc2c(C(=O)NC3CN4CCC3CC4)cc(Cl)cc21 (stereo not drawn) | 7.42% (inactive) | –
CN1C(=O)C(O)N=C(c2ccccc2)c2cc(Cl)ccc21 (stereo not drawn) | -0.687% (inactive) | –
COP(=S)(OC)Oc1ccc(SC)c(C)c1 | 10.2% (inactive) | –
COc1c2c(cc3c1OCO3)CCN(C)C2 | 11.3% [at 24.3 µM] (inactive) | –
CCCCCCC(=O)CCCCCC/C=C/C[C@@H](O)[C@H](O)[C@@](N)(CO)C(=O)O | 2.53% (inactive) | –
CCOP(=S)(OCC)Oc1ccc2c(C)c(Cl)c(=O)oc2c1 | 5.95% (inactive) | –
NC(=O)CC[C@@H]1NC(=O)[C@H](Cc2ccccc2)NC(=O)[C@H](Cc2ccc(O)cc2)NC(=O)[C@@H](N)CSSC[C@@H](C(=O)N2CCC[C@H]2C(=O)N[C@@H](CCCN=C(N)N)C(=O)NCC(N)=O)NC(=O)[C@H](CC(N)=O)NC1=O | -5.12% (inactive) | –
NC(=O)CS(=O)C(c1ccccc1)c1ccccc1 (stereo not drawn) | -4.38% (inactive) | –
C[C@](O)(CS(=O)(=O)c1ccc(F)cc1)C(=O)Nc1ccc(C#N)c(C(F)(F)F)c1 | -3.43% (inactive) | –
COP(=S)(OC)Oc1ccc(S(=O)(=O)N(C)C)cc1 | 2.04% (inactive) | –
